# Experimental data reported in the supplement of paper PMC9135407.
# Values joined by “and” are separate entries in the source; they are usually repeats but may differ in a detail not shown here. Equal values may be shown once. Where a name gives a salt, the structure may show the parent alone. The campaign covered roughly 5,800 compounds. About 620 (11%) showed activity.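 The calls were made as follows: active = score above a cut-off or among the top three wells of a plate; in these data no inactive exceeds 0.85.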 Only a selection was taken, and actives are over-represented in it overall.
# System: primary human hepatic stellate cells (donor 1)
# Assay: scaled lipid accumulation score (0 = DMSO-like, 1 = nortriptyline-like); higher = stronger HSC inactivation (lipid re-accumulation), active = hit call of the paper
# Details: 48 h
# [1] = library stock concentration: 1 mM
# [2] = library stock concentration: 10 mM
# [3] = library stock concentration: 2 mM
# [4] = library stock concentration: 80 uM
# [5] = library stock concentration: 400 uM
# [6] = library stock concentration: 3.33 mM
# [7] = library stock concentration: 2.6 mM
compound,measurement,setting,value
CCCCC[C@H](O)/C=C/[C@@H]1[C@@H](C/C=C\CCCCN(C)C)[C@@H](O)C[C@H]1O [Prostaglandin F2.alpha. dimethyl amine],scaled lipid accumulation score,[1],≤ 0 (inactive)
CCCCCCCCCCCCCCCCCCOCC(COP(=O)([O-])OCC[N+](C)(C)C)OC (stereo not drawn),scaled lipid accumulation score,[2],≤ -0.024 (inactive)
O=C(O)CCC/C=C\C[C@@H]1[C@@H](/C=C/C(=O)CCc2ccccc2)[C@H](O)C[C@@H]1O [15-keto-17-phenyl trinor Prostaglandin F2.alpha.],scaled lipid accumulation score,[1],≤ 0 (inactive)
CCCCC[C@H](O)/C=C/[C@@H]1[C@@H](C/C=C\CCCC(=O)OCC(O)CO)[C@@H](O)C[C@H]1O (stereo partly drawn) [Prostaglandin F2.alpha.-1-glyceryl ester],scaled lipid accumulation score,[1],≤ 0 (inactive)
CCCCCCCC(=O)CC[C@@H]1[C@@H](C/C=C\CCCC(=O)OC(C)C)[C@@H](O)C[C@H]1O [Unoprostone isopropyl ester],scaled lipid accumulation score,[1],≤ 0 (inactive)
CN1CCN(Cc2ccc(-c3cnc4[nH]cc(-c5ccc6[nH]ccc6c5)c4c3)cc2)CC1 [listing 1 of 2 here],scaled lipid accumulation score,[3],1.3 (active)
CN1CCN(Cc2ccc(-c3cnc4[nH]cc(-c5ccc6[nH]ccc6c5)c4c3)cc2)CC1 [listing 2 of 2 here],scaled lipid accumulation score,[4],≤ -0.001 (inactive)
same,scaled lipid accumulation score,[5],0.001 (inactive)
same,scaled lipid accumulation score,[2],0.422 (inactive)
O=C(O)c1ccc(-c2c[nH]c3ncc(-c4ccccc4)cc23)cc1C1CCCC1,scaled lipid accumulation score,[6],≤ -0.009 (inactive)
same,scaled lipid accumulation score,[2],0.079 (inactive) and ≤ -0.001 (inactive)
NC[C@H]1O[C@@H](n2cnc3c(N)ncnc32)[C@H](O)[C@@H]1O [5'-Amino-5'-deoxyadenosine p-toluenesulfonate salt],scaled lipid accumulation score,[2],≤ 0 (inactive)
CCN(CC)CCOc1ccc2c(c1)C(=O)c1cc(OCCN(CC)CC)ccc1-2 [Tilorone] [listing 1 of 2 here],scaled lipid accumulation score,[2],0.879 (active)
CCCOc1cc(N)ccc1C(=O)OCCN(CC)CC [Propoxycaine hydrochloride],scaled lipid accumulation score,,≤ 0 (inactive)
CCN(CC)CCOc1ccc2c(c1)C(=O)c1cc(OCCN(CC)CC)ccc1-2 [Tilorone] [listing 2 of 2 here],scaled lipid accumulation score,library stock concentration: 4.9 mM,0.006 (inactive)
FC(F)(F)COCC(F)(F)F [Flurothyl],scaled lipid accumulation score,library stock concentration: 11 mM,≤ -0.001 (inactive)
OCCC#Cc1nc(-c2ccc(F)cc2)c(-c2ccncc2)n1CCCc1ccccc1,scaled lipid accumulation score,[5],≤ -0.005 (inactive)
same,scaled lipid accumulation score,[3],≤ -0.005 (inactive)
same,scaled lipid accumulation score,[2],0.668 (inactive)
Nc1ncnc2c1ncn2C1CCCO1 (stereo not drawn),scaled lipid accumulation score,[2],≤ 0 (inactive) and ≤ -0.006 (inactive)
same,scaled lipid accumulation score,library stock concentration: 24.4 mM,≤ -0.005 (inactive)
CC(=O)c1ccc2c(c1)N(CCCN1CCC(CCO)CC1)c1ccccc1S2 [Piperacetazine],scaled lipid accumulation score,,0.427 (inactive)
CSc1ccccc1N1CCN(CCCCCC(=O)NC2CCCc3ccccc32)CC1.Cl (stereo not drawn),scaled lipid accumulation score,[2],1.06 (active)
COc1ccccc1N1CCN(CCCCN2C(=O)c3ccccc3C2=O)CC1 [NAN-190 hydrobromide],scaled lipid accumulation score,[2],0.324 (inactive) and 0.002 (inactive)
CC(=O)c1ccc2c(c1)N(CCCN1CCN(CCO)CC1)c1ccccc1S2,scaled lipid accumulation score,[2],0.638 (inactive)
Cl.O=C(CCCCCN1CCN(c2ccccc2-c2ccccc2)CC1)NC1CCCc2ccccc21 (stereo not drawn) [LP 12 hydrochloride hydrate],scaled lipid accumulation score,[2],0.898 (active)
O=C(O)C=C1CCCc2ccccc2C1O (stereo not drawn),scaled lipid accumulation score,[2],0.122 (inactive) and 0.034 (inactive)
CC(=O)Nc1cccc2c1c(Sc1ccc(Cl)cc1)c(C)n2CC(=O)O,scaled lipid accumulation score,[6],≤ -0.009 (inactive)
same,scaled lipid accumulation score,[2],0.195 (inactive)
CC[n+]1c(/C=C/N(C)c2ccccc2)n(-c2ccccc2)c2ccc(-c3nc4ccccc4s3)cc21 [Akt Inhibitor IV],scaled lipid accumulation score,[6],≤ 0 (inactive)
CCCCCCCCCCCCCCCCCCCC(=O)NCCO [Arachidoyl Ethanolamide],scaled lipid accumulation score,[1],≤ 0 (inactive)
COc1cc(/C=C/C(=O)N2CCCCCCC2)cc(OC)c1OC,scaled lipid accumulation score,[2],≤ 0 (inactive)
C[C@H]1O[C@@H](O[C@H]2[C@@H](O)C[C@H](O[C@H]3[C@@H](O)C[C@H](O[C@H]4CC[C@]5(C)C6C[C@@H](O)[C@]7(C)[C@@H](C8=CC(=O)OC8)CC[C@]7(O)C6CC[C@@H]5C4)O[C@@H]3C)O[C@@H]2C)C[C@H](O)[C@@H]1O (stereo partly drawn) [Digoxin],scaled lipid accumulation score,[7],0.937 (active)
C[C@H]1O[C@@H](O[C@H]2[C@@H](O)C[C@H](O[C@H]3[C@@H](O)C[C@H](O[C@H]4CC[C@@]5(C)[C@H](CC[C@@H]6[C@@H]5C[C@@H](O)[C@]5(C)[C@@H](C7=CC(=O)OC7)CC[C@]65O)C4)O[C@@H]3C)O[C@@H]2C)C[C@H](O)[C@@H]1O [Digoxin],scaled lipid accumulation score,,1.03 (active)
same,scaled lipid accumulation score,[6],1.11 (active)
same,scaled lipid accumulation score,[2],0.888 (active) and 0.816 (inactive)
C[C@H]1O[C@@H](O[C@H]2[C@@H](O)C[C@H](O[C@H]3[C@@H](O)C[C@H](O[C@H]4CC[C@@]5(C)[C@H](CC[C@@H]6[C@@H]5CC[C@]5(C)[C@@H](C7=CC(=O)OC7)CC[C@]65O)C4)O[C@@H]3C)O[C@@H]2C)C[C@H](O)[C@@H]1O [Digitoxin],scaled lipid accumulation score,[2],0.545 (inactive)
C[C@H]1O[C@@H](O[C@H]2[C@@H](O)C[C@H](O[C@H]3[C@@H](O)C[C@H](O[C@H]4CC[C@]5(C)C6CC[C@]7(C)[C@@H](C8=CC(=O)OC8)CC[C@]7(O)C6CC[C@@H]5C4)O[C@@H]3C)O[C@@H]2C)C[C@H](O)[C@@H]1O (stereo partly drawn) [Digitoxin],scaled lipid accumulation score,[7],1.2 (active)
C[C@H]1O[C@@H](O[C@H]2[C@@H](O)C[C@H](O[C@H]3[C@@H](O)C[C@H](O[C@H]4CC[C@@]5(C)[C@H](CC[C@@H]6[C@@H]5C[C@@H](O)[C@]5(C)[C@@H](C7=CC(=O)OC7)CC[C@]65O)C4)O[C@@H]3C)O[C@@H]2C)C[C@H](O)[C@@H]1O,scaled lipid accumulation score,[2],0.599 (inactive)
N[C@@H](Cc1ccc(F)cc1)C(=O)O [p-Fluoro-L-phenylalanine],scaled lipid accumulation score,[2],≤ -0.07 (inactive)
Nc1nc(-c2ccc(Cl)c(Cl)c2)c(-c2ccncc2)s1 [CGH 2466 dihydrochloride],scaled lipid accumulation score,[2],0.001 (inactive)
O=[N+]([O-])c1cc2nc(O)c(O)nc2cc1[N+](=O)[O-],scaled lipid accumulation score,[2],≤ -0.07 (inactive) and ≤ 0 (inactive)
CC(C)[C@H](NC(=O)[C@H](CC(=O)O)NC(=O)[C@H](CCCCN)NC(=O)[C@@H](N)CCCN=C(N)N)C(=O)N[C@@H](Cc1ccc(O)cc1)C(=O)O,scaled lipid accumulation score,[2],≤ 0 (inactive)
CCOC(=O)[C@]12CC1/C(=N\O)c1ccccc1O2 (stereo partly drawn),scaled lipid accumulation score,[2],≤ 0 (inactive) and 0.015 (inactive)
c1cc2c(cc1C1CCCCC1)c1c3n2CCNC3CCC1 (stereo not drawn) [Tetrindole mesylate],scaled lipid accumulation score,[2],≤ 0 (inactive)
Cc1ccc2c(c1)c1c3n2CCNC3CCC1 (stereo not drawn) [Pirlindole mesylate],scaled lipid accumulation score,,0.472 (inactive)
CS(=O)(=O)O.Cc1ccc2c(c1)c1c3n2CCNC3CCC1 (stereo not drawn) [Pirlindole mesylate],scaled lipid accumulation score,[2],0.93 (active)
Cc1cncc2cccc(S(=O)(=O)N3CCCN(C(=O)CN)C[C@@H]3C)c12 [Rho Kinase Inhibitor IV],scaled lipid accumulation score,[6],≤ 0 (inactive)
C=CCN(C)CCCCCCOc1ccc(C(=O)c2ccc(Br)cc2)c(F)c1,scaled lipid accumulation score,[1],0.116 (inactive)
CCCCC/C=C\C/C=C\CCCCCCCC(=O)OCC(COC(=O)CCCCCCCCCCCCCCC)OC(=O)CCCCCCC/C=C\CCCCCCCC (racemic) [1-Palmitoyl-2-oleoyl-3-linoleoyl-rac-glycerol],scaled lipid accumulation score,[1],0.03 (inactive)
OC1C[C@@H]2[C@@H](CC[C@@H](O)CCc3ccccc3)[C@H](O)C[C@@H]2O1 (stereo partly drawn) [Latanoprost Lactol],scaled lipid accumulation score,[1],0.027 (inactive)
COc1cc2ncnc(Nc3ccc(Oc4ccccc4)cc3)c2cc1OC,scaled lipid accumulation score,[2],0.029 (inactive)
"COc1cc2ncnc(Nc3cccc(O)c3)c2cc1OC [WHI-P180, Hydrochloride]",scaled lipid accumulation score,[6],≤ 0 (inactive)
COc1cc2ncnc(Nc3ccc(Cl)cc3Cl)c2cc1OC [Ste11 MAPKKK Activation Inhibitor],scaled lipid accumulation score,[6],≤ 0 (inactive)
COc1cc2ncnc(Nc3ccc(Oc4ccccc4)cc3)c2cc1OC [Src Kinase Inhibitor I],scaled lipid accumulation score,[6],≤ 0 (inactive)
COc1cc2ncnc(Nc3cccc(Cl)c3)c2cc1OC [Tyrphostin AG 1478],scaled lipid accumulation score,[2],0.882 (active)
COc1cc2ncnc(Nc3cccc(Cl)c3)c2cc1OC,scaled lipid accumulation score,[4],≤ -0.016 (inactive)
same,scaled lipid accumulation score,[5],≤ -0.016 (inactive)
same,scaled lipid accumulation score,[3],≤ -0.016 (inactive)
same,scaled lipid accumulation score,[6],≤ 0 (inactive)
same,scaled lipid accumulation score,[2],0.749 (inactive)
same,scaled lipid accumulation score,library stock concentration: 14.2 mM,0.452 (inactive)
COc1cc2ncnc(Nc3cccc(Cl)c3)c2cc1OC [AG-1478 (Tyrphostin AG-1478)] [listing 1 of 2 here],scaled lipid accumulation score,[6],≤ 0 (inactive)
COc1cc2ncnc(Nc3cccc(Cl)c3)c2cc1OC [AG-1478 (Tyrphostin AG-1478)] [listing 2 of 2 here],scaled lipid accumulation score,[2],1.07 (active)
CCCCCCCCCCCCCCCCOC[C@H](COP(=O)([O-])OCC[N+](C)(C)C)SC(C)=O [2-thio-PAF],scaled lipid accumulation score,[1],≤ 0 (inactive)
CN1C(=O)C(c2c[nH]c3ccccc23)=C(c2c[nH]c3ccccc23)C1=O [Bisindolylmaleimide V],scaled lipid accumulation score,[1],≤ 0 (inactive)
same,scaled lipid accumulation score,[6],≤ 0 (inactive)
C[C@H]1[C@H](C)CC[C@]2(C(=O)O[C@@H]3O[C@H](CO[C@@H]4O[C@H](CO)[C@@H](O[C@@H]5O[C@H](C)[C@H](O)[C@@H](O)[C@H]5O)[C@H](O)[C@H]4O)[C@@H](O)[C@H](O)[C@H]3O)CC[C@]3(C)C(=CC[C@@H]4[C@@]5(C)C[C@@H](O)[C@H](O)[C@@](C)(CO)[C@@H]5CC[C@]43C)[C@H]12 [Asiaticoside],scaled lipid accumulation score,,≤ 0 (inactive)
Cn1c(Nc2ccc(C(F)(F)F)cc2)nc2cc(Oc3ccnc(-c4ncc(C(F)(F)F)[nH]4)c3)ccc21,scaled lipid accumulation score,[4],≤ -0.001 (inactive)
same,scaled lipid accumulation score,[5],≤ -0.003 (inactive)
same,scaled lipid accumulation score,[3],0.037 (inactive)
same,scaled lipid accumulation score,[6],0.031 (inactive)
same,scaled lipid accumulation score,[2],0.077 (inactive) and 0.031 (inactive)
